Common to all, as to conditions: mRNA level, 48 h; actives raise or lower the signal
Read-out in experiment [1]: Lipoprotein lipase (LPL), LPL (gene 4023)
The experiment in a line: LTEA_HepaRG_LPL: Life Technologies and Expression Analysis (LTEA) Assay for Lipoprotein lipase (LPL) using HepaRG (AID 2283515). In a few lines: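 Differentiated HepaRG cells, plated 48 h, then exposed 48 h in serum-free induction medium to 8 concentrations (top 100 uM, half-log steps) in 0.5% DMSO, duplicate. LPL mRNA measured by qRT-PCR, normalized to ACTB, GAPDH and POLR2A.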

Read-out in experiment [2]: MicroRNA 122 (MIR122), gene 406906
Put plainly: LTEA_HepaRG_MIR122: Life Technologies and Expression Analysis (LTEA) Assay for MicroRNA 122 (MIR122) using HepaRG (AID 2283516). Note: the transcript read is the microRNA miR-122. In a few lines: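 HepaRG plated 48 h, switched to serum-free induction medium, then treated in duplicate for 48 h (100 uM top, half-log steps, 0.5% DMSO vehicle). RNA isolated, qRT-PCR performed, concentration-response fitted both directions relative to DMSO.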

Read-out in experiment [3]: matrix metalloproteinase-10 (MMP10), MMP10 (gene 4319)
Put plainly: LTEA_HepaRG_MMP10: Life Technologies and Expression Analysis (LTEA) Assay for matrix metalloproteinase-10 (MMP10) using HepaRG (AID 2283517). In a few lines: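 Differentiated HepaRG cells in serum-free induction medium exposed 48 h in duplicate to 8-point half-log series up to 100 uM in 0.5% DMSO. mRNA quantified by qRT-PCR, normalised to ACTB, GAPDH, POLR2A; bidirectional fit versus DMSO.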

Read-out in experiment [4]: MYC, MYC (gene 4609)
The experiment in a line: LTEA_HepaRG_MYC: Life Technologies and Expression Analysis (LTEA) Assay for MYC using HepaRG (AID 2283518). In a few lines: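 Cells are thawed, plated and cultured 48 h, then treated for 48 h with test chemicals (eight half-log concentrations from 100 uM, 0.5% DMSO vehicle). RNA is isolated and MYC expression quantified by qRT-PCR against three housekeeping genes.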

Read-out in experiment [5]: matrix metalloproteinase-3 (MMP3), MMP3 (gene 4314)
The experiment in a line: LTEA_HepaRG_MMP3: Life Technologies and Expression Analysis (LTEA) Assay for matrix metalloproteinase-3 (MMP3) using HepaRG (AID 2283519). The procedure, abridged: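 HepaRG cells (~100,000/well) in serum-free induction medium were dosed in duplicate for 48 h with an 8-point half-log series from 100 uM, 0.5% DMSO. MMP3 mRNA was quantified by Fluidigm TaqMan qRT-PCR, normalized to three housekeeping genes.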

Read-out in experiment [6]: Paternally Expressed 10 (PEG10), PEG10 (gene 23089)
Put plainly: LTEA_HepaRG_PEG10: Life Technologies and Expression Analysis (LTEA) Assay for Paternally Expressed 10 (PEG10) using HepaRG (AID 2283520). The procedure, abridged: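 HepaRG, 48 h post-plating → serum-free induction medium → 48 h chemical exposure (duplicate, 8-pt, max 100 uM, half-log, 0.5% DMSO) → lysis in RLT → TaqMan qRT-PCR for PEG10, ACTB/GAPDH/POLR2A normalisation.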

Read-out in experiment [7]: Protein phosphatase 2A (PPP2R4), PTPA (gene 5524)
The experiment in a line: LTEA_HepaRG_PPP2R4: Life Technologies and Expression Analysis (LTEA) Assay for Protein phosphatase 2A (PPP2R4) using HepaRG (AID 2283522). In a few lines:
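Readout is PPP2R4 transcript level by microfluidic qRT-PCR after 48 h chemical treatment of human HepaRG liver cells. Concentrations spanned 100 uM downward in half-log steps; gain or loss of signal was fitted relative to DMSO.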

Read-out in experiment [8]: Phosphatase and tensin (PTEN), PTEN (gene 5728)
The experiment in a line: LTEA_HepaRG_PTEN: Life Technologies and Expression Analysis (LTEA) Assay for Phosphatase and tensin (PTEN) using HepaRG (AID 2283523). In a few lines: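 HepaRG cells, 48 h after plating, exposed in duplicate for 48 h in serum-free induction medium to 8 half-log concentrations up to 100 uM (0.5% DMSO). PTEN mRNA by qRT-PCR, normalized to ACTB, GAPDH, POLR2A; bidirectional fit versus DMSO.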

Read-out in experiment [9]: solute carrier (SLC22A1), SLC22A1 (gene 6580)
Put plainly: LTEA_HepaRG_SLC22A1: Life Technologies and Expression Analysis (LTEA) Assay for solute carrier (SLC22A1) using HepaRG (AID 2283524). In a few lines: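 Differentiated human HepaRG cells in serum-free induction medium, exposed 48 h in duplicate to 8-point half-log series from 100 µM top in 0.5% DMSO. SLC22A1 mRNA by TaqMan qRT-PCR normalized to ACTB, GAPDH, POLR2A; bidirectional fit versus DMSO.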

Read-out in experiment [10]: NAD(P)H dehydrogenase [quinone] 1 (NQO1), NQO1 (gene 1728)
The experiment in a line: LTEA_HepaRG_NQO1: Life Technologies and Expression Analysis (LTEA) Assay for NAD(P)H dehydrogenase [quinone] 1 (NQO1) using HepaRG (AID 2283526). The procedure, abridged:
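HepaRG, 48 h post-plating → serum-free induction medium → test chemical 48 h (duplicate, 100 uM top, half-log x8, 0.5% DMSO) → RNA isolation → qRT-PCR, ACTB/GAPDH/POLR2A normalization; bidirectional curve fit vs DMSO baseline.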

Read-out in experiment [11]: Nuclear factor erythroid 2-related factor 2 (Homo sapiens) (UniProt Q16236)
Put plainly: LTEA_HepaRG_NFE2L2: Life Technologies and Expression Analysis (LTEA) Assay for Nuclear factor erythroid 2-related factor 2 (NFE2L2) Transcription Factor using HepaRG (AID 2283527).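 Note: TaqMan qRT-PCR transcript level normalised to ACTB GAPDH and POLR2A housekeeping genes.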 The procedure, abridged:
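Differentiated human HepaRG cells, serum-free induction medium, exposed 48 h in duplicate to eight half-log concentrations up to 100 uM in 0.5% DMSO. NFE2L2 mRNA by Fluidigm TaqMan qRT-PCR, normalised to ACTB, GAPDH, POLR2A; bidirectional change versus DMSO.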

Read-out in experiment [12]: succinate dehydrogenase complex iron sulfur subunit B (SDHB), SDHB (gene 6390)
Put plainly: LTEA_HepaRG_SDHB: Life Technologies and Expression Analysis (LTEA) Assay for succinate dehydrogenase complex iron sulfur subunit B (SDHB) using HepaRG (AID 2283528). The procedure, abridged: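 Readout is SDHB transcript level by qRT-PCR, normalised to three housekeeping genes and fitted bidirectionally against 0.5% DMSO vehicle. Human HepaRG cells were treated for 48 h at up to 100 uM.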

Read-out in experiment [13]: solute carrier (SLCO1B1), SLCO1B1 (gene 10599)
Put plainly: LTEA_HepaRG_SLCO1B1: Life Technologies and Expression Analysis (LTEA) Assay for solute carrier (SLCO1B1) using HepaRG (AID 2283530). In a few lines:
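Gain or loss of SLCO1B1 mRNA is fitted against the 0.5% DMSO vehicle in human HepaRG liver cells treated 48 h at up to 100 uM in half-log steps. Expression comes from qRT-PCR normalized to endogenous controls.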

Read-out in experiment [14]: sulfotransferase 2A1 (SULT2A1), SULT2A1 (gene 6822)
Put plainly: LTEA_HepaRG_SULT2A1: Life Technologies and Expression Analysis (LTEA) Assay for sulfotransferase 2A1 (SULT2A1) using HepaRG (AID 2283531). The procedure, abridged: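 Cells were plated and cultured 48 h, switched to serum-free induction medium, then dosed in duplicate for 48 h (8 concentrations, max 100 uM). RNA was isolated and SULT2A1 expression measured by qRT-PCR; gain or loss of signal fitted relative to DMSO.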

Read-out in experiment [15]: Transforming Growth Factor (TGFA), TGFA (gene 7039)
Put plainly: LTEA_HepaRG_TGFA: Life Technologies and Expression Analysis (LTEA) Assay for Transforming Growth Factor (TGFA) using HepaRG (AID 2283532). In a few lines: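 Differentiated HepaRG cells exposed 48 hours in serum-free induction medium, 0.5% DMSO vehicle, 8-point half-log series from 100 uM, in duplicate. TGFA mRNA by TaqMan qRT-PCR, normalised to ACTB, GAPDH, POLR2A; bidirectional fit versus DMSO.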

Read-out in experiment [16]: Transforming Growth Factor (TGFB1), TGFB1 (gene 7040)
The experiment in a line: LTEA_HepaRG_TGFB1: Life Technologies and Expression Analysis (LTEA) Assay for Transforming Growth Factor (TGFB1) Transporter using HepaRG (AID 2283533). The procedure, abridged:
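Expression change of TGFB1 in human HepaRG cells is measured after a 48 h chemical exposure, up to 100 uM in 0.5% DMSO vehicle. Curves are fitted in both directions relative to the DMSO baseline.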

Read-out in experiment [17]: TIMP1, TIMP1 (gene 7076)
The experiment in a line: LTEA_HepaRG_TIMP1: Life Technologies and Expression Analysis (LTEA) Assay for TIMP1 using HepaRG (AID 2283534).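 Note: TaqMan qRT-PCR signal normalized to ACTB GAPDH and POLR2A housekeeping genes.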 In a few lines: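 We dosed human liver HepaRG cultures for 48 hours with up to 100 uM test chemical and measured TIMP1 expression by qRT-PCR. Activity in either direction is fitted relative to the 0.5% DMSO vehicle.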

Read-out in experiment [18]: Nuclear factor NF-kappa-B p105 subunit (Homo sapiens) (UniProt P19838)
Put plainly: LTEA_HepaRG_NFKB1: Life Technologies and Expression Analysis (LTEA) Assay for Nuclear Factor Kappa B Subunit 1 (NFKB1) using HepaRG (AID 2283521).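 Note: TaqMan qRT-PCR transcript normalised to ACTB GAPDH and POLR2A housekeeping genes.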 The procedure, abridged:
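HepaRG, 48 h exposure; 8-pt half-log series from 100 uM in 0.5% DMSO; duplicates. Readout: NFKB1 mRNA by qRT-PCR (Fluidigm arrays), housekeeping-normalized. Gain/loss fit vs DMSO baseline.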

Read-out in experiment [19]: Pyruvate Dehydrogenase Kinase 4 (PDK4), PDK4 (gene 5166)
The experiment in a line: LTEA_HepaRG_PDK4: Life Technologies and Expression Analysis (LTEA) Assay for Pyruvate Dehydrogenase Kinase 4 (PDK4) using HepaRG (AID 2283525). In a few lines:
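HepaRG cells plated 48 h, then switched to serum-free induction medium and exposed in duplicate for 48 h to 8 half-log concentrations from 100 uM in 0.5% DMSO. PDK4 mRNA measured by qRT-PCR, normalized to ACTB, GAPDH and POLR2A; bidirectional fit versus DMSO.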

Read-out in experiment [20]: Signal transducer and activator of transcription 3 (Homo sapiens) (UniProt P40763)
Put plainly: LTEA_HepaRG_STAT3: Life Technologies and Expression Analysis (LTEA) Assay for Signal transducer and activator of transcription (STAT3) using HepaRG (AID 2283529). The procedure, abridged: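 Differentiated HepaRG cells, serum-free induction medium, dosed 48 h in duplicate, 8 half-log concentrations from 100 uM in 0.5% DMSO. STAT3 mRNA by qRT-PCR, normalised to ACTB, GAPDH, POLR2A; bidirectional fit versus DMSO.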

Active and inactive are the calls of the source. Rule for the calls: active = hit-call score of the fitted dose curve at least 0.9, where 1 is the maximum; inactive = score below 0.9.

Chain of Nuclear factor erythroid 2-related factor 2 (Homo sapiens) (Q16236 whole entry, looked up): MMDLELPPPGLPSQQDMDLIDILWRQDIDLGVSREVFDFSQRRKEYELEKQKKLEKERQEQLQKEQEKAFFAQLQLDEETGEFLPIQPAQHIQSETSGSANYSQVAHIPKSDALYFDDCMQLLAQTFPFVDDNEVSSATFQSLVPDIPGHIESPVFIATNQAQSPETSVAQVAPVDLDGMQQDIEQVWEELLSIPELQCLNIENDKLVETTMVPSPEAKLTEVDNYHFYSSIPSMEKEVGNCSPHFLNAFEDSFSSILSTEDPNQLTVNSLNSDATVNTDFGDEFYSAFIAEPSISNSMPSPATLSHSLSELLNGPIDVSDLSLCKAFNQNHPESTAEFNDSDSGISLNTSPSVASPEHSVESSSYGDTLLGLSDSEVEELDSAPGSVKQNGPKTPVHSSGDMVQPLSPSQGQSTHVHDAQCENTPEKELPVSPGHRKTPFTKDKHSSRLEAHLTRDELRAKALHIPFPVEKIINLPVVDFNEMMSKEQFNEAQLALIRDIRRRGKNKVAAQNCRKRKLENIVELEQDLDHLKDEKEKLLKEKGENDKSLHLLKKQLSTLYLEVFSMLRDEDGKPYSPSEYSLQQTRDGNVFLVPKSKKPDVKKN
Chain of Signal transducer and activator of transcription 3 (Homo sapiens) (P40763 whole entry, looked up): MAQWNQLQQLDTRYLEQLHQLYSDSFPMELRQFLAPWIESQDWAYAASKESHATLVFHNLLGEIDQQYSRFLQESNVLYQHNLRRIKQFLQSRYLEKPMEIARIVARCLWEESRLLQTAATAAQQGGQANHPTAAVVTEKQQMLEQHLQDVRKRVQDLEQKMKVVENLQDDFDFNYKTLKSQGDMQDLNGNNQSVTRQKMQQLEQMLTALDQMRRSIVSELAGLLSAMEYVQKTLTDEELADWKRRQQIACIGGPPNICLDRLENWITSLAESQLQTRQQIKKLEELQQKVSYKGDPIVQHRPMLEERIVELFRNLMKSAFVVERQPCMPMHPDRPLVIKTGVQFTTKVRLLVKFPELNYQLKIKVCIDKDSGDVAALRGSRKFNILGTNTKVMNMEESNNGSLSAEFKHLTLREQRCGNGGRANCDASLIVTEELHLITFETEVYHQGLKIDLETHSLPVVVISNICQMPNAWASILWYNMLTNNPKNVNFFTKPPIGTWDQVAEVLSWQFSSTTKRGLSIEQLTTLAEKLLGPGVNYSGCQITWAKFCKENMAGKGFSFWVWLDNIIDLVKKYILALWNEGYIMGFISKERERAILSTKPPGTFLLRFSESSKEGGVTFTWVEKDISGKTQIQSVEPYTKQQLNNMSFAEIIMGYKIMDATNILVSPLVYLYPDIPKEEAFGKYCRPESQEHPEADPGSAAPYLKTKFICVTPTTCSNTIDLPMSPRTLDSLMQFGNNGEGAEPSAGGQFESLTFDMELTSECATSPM
Chain of Nuclear factor NF-kappa-B p105 subunit (Homo sapiens) (P19838 whole entry, looked up): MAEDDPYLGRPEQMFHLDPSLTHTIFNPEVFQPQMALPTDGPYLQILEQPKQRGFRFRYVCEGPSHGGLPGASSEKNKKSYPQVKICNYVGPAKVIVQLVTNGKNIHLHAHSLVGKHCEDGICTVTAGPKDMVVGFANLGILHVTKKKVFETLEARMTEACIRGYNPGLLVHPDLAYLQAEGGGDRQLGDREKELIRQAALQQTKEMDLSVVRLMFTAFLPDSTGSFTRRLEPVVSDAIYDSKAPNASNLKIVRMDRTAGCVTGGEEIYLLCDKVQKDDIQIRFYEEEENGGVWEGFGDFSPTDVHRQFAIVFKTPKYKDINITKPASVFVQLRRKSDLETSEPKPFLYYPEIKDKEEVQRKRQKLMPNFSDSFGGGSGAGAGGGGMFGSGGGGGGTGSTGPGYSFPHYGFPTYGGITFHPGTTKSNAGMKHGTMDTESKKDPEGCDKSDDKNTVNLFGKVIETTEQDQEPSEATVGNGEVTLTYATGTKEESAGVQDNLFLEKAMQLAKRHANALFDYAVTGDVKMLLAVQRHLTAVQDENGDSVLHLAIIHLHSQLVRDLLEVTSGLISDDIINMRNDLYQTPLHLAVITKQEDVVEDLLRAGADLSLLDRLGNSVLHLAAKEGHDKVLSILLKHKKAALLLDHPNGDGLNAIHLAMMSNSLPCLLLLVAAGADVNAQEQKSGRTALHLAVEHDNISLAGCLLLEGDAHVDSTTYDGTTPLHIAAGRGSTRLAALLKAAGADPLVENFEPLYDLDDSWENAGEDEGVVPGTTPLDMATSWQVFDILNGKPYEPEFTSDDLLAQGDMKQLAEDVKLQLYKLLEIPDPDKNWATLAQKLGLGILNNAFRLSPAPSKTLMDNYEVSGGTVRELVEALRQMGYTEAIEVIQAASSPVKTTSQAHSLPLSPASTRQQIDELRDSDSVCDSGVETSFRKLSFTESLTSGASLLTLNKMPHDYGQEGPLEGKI

As to `c1ccc2ccccc2c1`, the outcome in [1], in experiment [2], in experiment [3], in experiment [4], in experiment [5] and in [6] was inactive. Further, the outcome in [7], in experiment [8], in experiment [9], in experiment [10], in experiment [11] and in [12] was inactive. Further, the outcome in [13], in experiment [14], in experiment [15], in experiment [16] and in experiment [17] was inactive.

On to `COCC(C)OCC(C)OCC(C)O` (centres undefined), for which the result in experiment [1], in experiment [2], in experiment [3], in [6], in [18] and in experiment [7] was inactive. Further, the outcome in experiment [9], in experiment [19], in experiment [10], in experiment [11], in [12] and in experiment [20] was inactive. For the same compound, the outcome in [13], in experiment [14], in experiment [16] and in experiment [17] was inactive.

As for `C[C@]12CC[C@@H]3c4ccc(O)cc4CC[C@H]3[C@@H]1CCC2=O`, the outcome in [1], in [2], in [3], in experiment [6], in experiment [7] and in experiment [19] was inactive. Further, the call in experiment [10], in experiment [11], in experiment [12], in [20], in experiment [13] and in experiment [14] was inactive. The outcome in experiment [16] and in experiment [17] was inactive. The AC50 in experiment [9] was 33.3 µM (active).

Regarding `CCCCCCCCN(C)CCCCCCCC`, the compound was called inactive in [1], in experiment [2], in experiment [3], in [4], in [6] and in [7]. The result in experiment [9], in experiment [10], in experiment [11], in [12], in [20] and in [13] was inactive. Besides, the call in experiment [14], in experiment [15], in experiment [16] and in [17] was inactive.

The values above are taken from PubChem BioAssay (EPA / NIEHS).
